Compound activity: PubChem BioAssay, National Center for Advancing Translational Sciences (NCATS)
The list is not random: actives were taken first. Their share in the collection is about 2.4%.
Pol beta inh = inhibitors of human DNA polymerase beta; P06746; Pol beta primer extension/strand displacement, fluorescence kinetic; Potency, µM (titrated, usually from 114 µM), usual class: inhibitors; 1.3% of 340,000 active; AID 485314
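10 nM enzyme + cpd, 15 min RT; start with substrate 50 nM final; read 0 min and after 10 min RT. Corrected, normalized data; 4-parameter Hill curve fit.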
POLI inh = blocks human DNA polymerase iota activity; Potency, µM (top dose mostly 115 µM), usual class: inhibitors; AID 588590; 1% of 390,000 active; Pol iota fluorescent replication assay, 10 min
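Fluorescent replication assay read twice, at 0 min and 10 min after adding 50 nM (final) substrate. Enzyme (10 nM) and compounds were first incubated 15 min at room temperature; enzyme-free buffer wells were negative controls.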
PGK inhibitor = blocks T. brucei phosphoglycerate kinase | 0.043% of 380,000 active | P07378 | PGK/GAPDH coupled, Kinase-Glo luminescence, 60 min | Potency, µM (top dose mostly 57.5 µM), usual class: inhibitors; further: nearly all actives have a fitted effect of over 60% in size
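Recombinant glycosomal PGK reaction used 1,3-bisphosphoglycerate generated in-well by GAPDH (100nM final) in 100mM TEA pH 7.6, 5mM MgCl2, 0.01% Tween-20. After 60 minutes at room temperature, ATP was read by Kinase-Glo Plus luminescence end-point.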
Pol kappa inh = blocks human DNA polymerase kappa activity | Q9UBT6 | purified Pol kappa, fluorescent DNA synthesis assay, 10 min | Potency, µM (series often up to 107 µM), hits mostly inhibitors | 0.53% of 400,000 active | AID 588579
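10 nM Pol kappa was preincubated with compounds for 15 min at room temperature. Reaction started with 50 nM (final) substrate. Fluorescence read kinetically at 0 and 10 min.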
Pol eta inh = DNA polymerase eta (human) inhibition. Q9Y253. recombinant Pol eta, fluorescent DNA replication assay. Potency, µM (doses to about 114 µM), hits mostly inhibitors. 1.2% of 390,000 active
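Fluorescent replication assay: 50 nM final substrate added after a 15 min room-temperature compound preincubation with 10 nM enzyme. Signal taken at 0 min and again at 10 min.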
FEN1 inhibitor = human FEN1 inhibition; Recombinant FEN1 flap cleavage, fluorescence, 15 min; Potency, µM (doses to about 114 µM), usual class: inhibitors; AID 588795; P39748; 0.35% of 390,000 active; further: nearly all actives have a fitted effect of over 65% in size
Target sequence (P39748 whole entry, looked up): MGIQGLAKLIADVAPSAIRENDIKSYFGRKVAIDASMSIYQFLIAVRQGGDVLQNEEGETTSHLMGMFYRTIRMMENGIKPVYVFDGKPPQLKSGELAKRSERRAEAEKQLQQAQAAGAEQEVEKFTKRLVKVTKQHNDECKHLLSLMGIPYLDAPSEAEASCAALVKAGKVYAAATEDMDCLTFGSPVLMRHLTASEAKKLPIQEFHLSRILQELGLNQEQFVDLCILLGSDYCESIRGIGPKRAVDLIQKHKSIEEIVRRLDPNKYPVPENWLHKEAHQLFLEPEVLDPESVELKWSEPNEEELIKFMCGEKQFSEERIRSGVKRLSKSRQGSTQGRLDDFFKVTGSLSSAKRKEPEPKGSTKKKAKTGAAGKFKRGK
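With each library titrated from low to high concentration, compounds met 10 nM FEN1 for 15 min at room temperature before 50 nM substrate was added; readings at 0 and 15 min fed four-parameter Hill curve fits.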
Large screens that a line does not name were inactive; ! = not active in a repeat. The call rests on the fitted dose curve; in most records, active means well fitted curve in the direction sought with a large enough effect; inconclusive means small, poorly fitted or top-dose-only effect, or another doubt; inactive means no such curve, though single readings can be large; an effect the other way counts as inactive or inconclusive.

C[C@@H]1[C@H](c2ccccc2)OCCS(=O)(=O)N1Cc1ccc(Cl)cc1	none (no result: Pol beta inh, PGK inhibitor, Pol eta inh)
CC(=O)c1ccc(NC(=O)c2cnc(N3CCCC3)nc2C)cc1	none (no result: PGK inhibitor, Pol eta inh)
CC(C)NC(=O)CSc1cn(CC(=O)N2CCCCCC2)c2ccccc12	Pol beta inh inconclusive
COc1ccc(OC)c(/C=C2\Cc3ccccc3C2=O)c1	none (no result: Pol beta inh, PGK inhibitor, Pol eta inh)
O=[N+]([O-])c1cc2c(c3cccnc13)COCO2	POLI inh 40µM, Pol eta inh 10µM (no result: Pol beta inh)
O=C1/C(=C/c2ccco2)SC(=S)N1CCC(=O)N1CCCCC1CCO (stereo unspecified)	Pol beta inh inconclusive, Pol eta inh 22µM
C[C@H](Cc1nc2c(cnn2-c2ccccc2Cl)c(=O)[nH]1)C(F)(F)F	none (no result: Pol beta inh, POLI inh, PGK inhibitor, Pol eta inh, FEN1 inhibitor)
NC(=S)NNc1cccc2cccnc12	POLI inh 11µM
Oc1c(Br)cc(Br)cc1/C=N/c1nc2c(s1)CCCC2	POLI inh inconclusive, Pol kappa inh 79µM, Pol eta inh inconclusive (no result: Pol beta inh)
CCCCN1C[C@H](COC(=O)CCC)Oc2cccc(F)c2S1(=O)=O	none (no result: Pol beta inh)
CC(=O)[C@@]1(O)[C@H](C)CC2C3CC=C4CC(OP(=O)(O)O)CC[C@]4(C)C3CC[C@@]21C (stereo partly specified)	Pol beta inh 50µM, FEN1 inhibitor inconclusive (no result: PGK inhibitor)
Cc1ccc(N(CC(=O)N2CCN(c3cccc(C)c3C)CC2)S(=O)(=O)c2c(C)nn(C)c2C)cc1	POLI inh inconclusive
CC(=O)NCCNc1nc(-c2ccccc2CN(C)C)nc2ccccc12	none (no result: Pol beta inh, POLI inh, PGK inhibitor, Pol eta inh, FEN1 inhibitor)
CCOC(=O)Cc1nnc(NC(=O)c2ccccc2OCC)s1	none
NC(C(=O)N[C@@H]1C(=O)N2C(C(=O)O)=C(Cl)CS[C@H]12)c1ccccc1 (stereo partly specified)	none (no result: PGK inhibitor, FEN1 inhibitor)
CCOC(=O)Cc1csc(NC(=O)c2sc3nc4c(C)cc(C)cc4cc3c2N)n1	Pol beta inh 32µM, POLI inh 50µM, Pol eta inh inconclusive (no result: PGK inhibitor)
O=c1[nH]c2cc3c(cc2cc1CN(Cc1cccnc1)Cc1nnnn1Cc1ccco1)OCCO3	Pol beta inh 40µM, POLI inh 16µM, Pol kappa inh 89µM, Pol eta inh inconclusive, FEN1 inhibitor inconclusive
CCC(=O)/C=C1/Sc2ccc(OC)cc2N1CC	none
c1ccc(N=c2nc(-c3ccccc3)n(-c3ccccc3)s2)cc1	none (no result: Pol beta inh, PGK inhibitor, Pol eta inh)
O=C(C1CCCCC1)N(Cc1cccnc1)c1nc2ccc(Cl)cc2s1	none
Cc1cc(O)c(C=O)c2c1C(=O)Oc1c(CO)c(O)c3c(c1O2)C(O)OC3=O (stereo unspecified)	Pol beta inh 2.24µM, POLI inh 1.12µM, PGK inhibitor inconclusive, Pol kappa inh 0.794µM, Pol eta inh 2.82µM, FEN1 inhibitor 3.55µM
O=C(OCc1cc(=O)n2nc(-c3cccs3)sc2n1)c1ccc(Cl)cc1	Pol beta inh 32µM, POLI inh inconclusive, Pol eta inh inconclusive
CCOC(=O)c1nnc2c(-c3ccc(Cl)cc3)c(C)nn2c1C	none
COc1ccc(-n2ccc(=O)c(C(=O)Nc3ccc(S(=O)(=O)Nc4nccs4)cc3)n2)cc1	Pol beta inh inconclusive, POLI inh inconclusive
CCOc1cc(C2Nc3ccccc3-c3nnc(SCc4ccccc4)nc3O2)ccc1OC (stereo unspecified)	none
O=C(COC(=O)/C=C/c1ccco1)NCCN1C(=O)CSC1=O	Pol eta inh 50µM (no result: Pol beta inh)
Ic1ccc(/C=C2\C=Cc3ccccc32)cc1	none (no result: Pol beta inh, PGK inhibitor, Pol eta inh)
CC[n+]1c(/C=C/N(C)c2ccccc2)n(-c2ccccc2)c2ccc(-c3nc4ccccc4s3)cc21	Pol kappa inh 21µM, Pol eta inh inconclusive, FEN1 inhibitor 40µM
Cc1cccc(NC(=O)CN2C(=O)N/C(=C/c3cc(C)n(C)c3C)C2=O)c1	none
Cc1c(Cc2ccccc2)c(=O)oc2c(C)c(OC(C)C(=O)NCC3CCC(C(=O)O)CC3)ccc12 (stereo unspecified)	none
Cc1ccc(NC(=O)CS(=O)CC(=O)Nc2ccc3c(c2)OCO3)cc1Cl (stereo unspecified)	Pol beta inh 50.1µM, POLI inh inconclusive, Pol eta inh inconclusive
Nc1nc(NCc2ccc(Cl)c(Cl)c2)c2[nH]cnc2n1	none (no result: Pol beta inh, PGK inhibitor, Pol eta inh)
O=[N+]([O-])c1cc2c(cc1/C=N/NS(=O)(=O)c1ccc(Br)cc1)OCO2	Pol eta inh inconclusive, FEN1 inhibitor 50µM
COc1cc(/C=C2\SC(=Nc3ccccc3)NC2=O)cc(Cl)c1O	Pol beta inh 56µM, Pol eta inh inconclusive, FEN1 inhibitor inconclusive
COc1cc(S(=O)(=O)O)c(C)cc1N=Nc1c(O)ccc2cc(S(=O)(=O)O)ccc12	POLI inh 45µM, Pol kappa inh 79µM, FEN1 inhibitor 35µM (no result: Pol beta inh, PGK inhibitor, Pol eta inh)
O=C(N/N=C\c1cccnc1)c1cc(-c2ccc(Cl)s2)[nH]n1	Pol beta inh 14.1µM, POLI inh inconclusive, PGK inhibitor inconclusive, Pol eta inh inconclusive, FEN1 inhibitor inconclusive
Cc1nn(-c2cccc(C(F)(F)F)c2)c(Cl)c1/C=N/Nc1cccc(C(=O)O)c1	Pol beta inh 56µM
Oc1c(Cl)cc(Cl)cc1/C=C/c1ccc2cccc(O)c2n1	Pol beta inh 28µM
COc1ccc(CCNC(=O)C(=O)NCC(c2cccs2)S(=O)(=O)c2ccccc2)cc1 (stereo unspecified)	Pol beta inh inconclusive, POLI inh 89µM
CC(=O)N1CCn2c3c(c(=O)c4cc(C)ccc42)CCC31 (stereo unspecified)	POLI inh 22.4µM
CCOc1ccc(NC(=O)CSc2nc(-c3ccc(OC)cc3)nc3c2Cc2c(CO)cnc(C)c2O3)cc1	Pol beta inh 39.8µM, POLI inh inconclusive
CC1(C)Cc2c(c(-c3ccco3)[nH]c(=O)c2C#N)CS1	Pol beta inh 28µM, POLI inh 28µM, Pol eta inh inconclusive
COc1ccc(CN2CC[C@H]3C=CC[C@@H](C(=O)Nc4nccs4)[C@H]3C2=O)cc1OC	none (no result: Pol beta inh, PGK inhibitor, Pol eta inh)
CCN1CCc2c(sc(NC(=S)NC(=O)c3cccc(F)c3)c2C(N)=O)C1	none (no result: Pol beta inh, PGK inhibitor, Pol eta inh)
O=C(NN=C1c2ccccc2-c2ccccc21)c1ccccc1	Pol beta inh inconclusive
CCOc1ccc(S(=O)(=O)Nc2cc(NS(=O)(=O)c3ccc(OCC)cc3)cc(C(=O)O)c2)cc1	POLI inh inconclusive, Pol kappa inh 79µM, Pol eta inh 25µM (no result: Pol beta inh)
Cc1cccn2c(=O)c3cc(C#N)c(=NC(=O)c4ccccc4)n(Cc4ccco4)c3nc12	POLI inh inconclusive, Pol kappa inh inconclusive, Pol eta inh 25.1µM, FEN1 inhibitor 50.1µM! (no result: Pol beta inh)
CCC(=O)N1CCc2cc(Br)cc(S(=O)(=O)CCC(=O)NCCc3cccc(C)c3)c21	none
Cc1ccc(NC(=O)CN2C(=O)S/C(=C\c3ccc(-c4cccc(C(=O)O)c4C)o3)C2=O)cc1	Pol beta inh 100µM (no result: POLI inh, PGK inhibitor, Pol kappa inh, Pol eta inh, FEN1 inhibitor)
NC(=O)C(=O)N/N=C/c1c2ccccc2cc2ccccc12	FEN1 inhibitor 25.1µM
COc1cc(N=C2C(=O)N3c4c(cccc42)C(C)=CC3(C)C)cc(OC)c1	Pol eta inh inconclusive
Cc1ccc(-n2cccc2/C=C2/NC(=O)N(CC(=O)Nc3cccc(C)c3)C2=O)cc1	Pol beta inh inconclusive
O=C([C@@H]1CC=C[C@@H]2CCN(C3CCCCC3)C(=O)[C@@H]21)N1CCOCC1	none (no result: Pol beta inh, PGK inhibitor, Pol eta inh)
